# Reference: PubChem BioAssay (EPA / NIEHS)
# Where “and” joins values, the source holds several entries; their conditions need not be identical. Identical values can stand only once. Results filed as inconclusive are left out. Some structures have more than one record in an assay (separate samples or runs), and their calls can disagree. Calls of active or inactive are those of the source. Rule for the calls, unless noted: active = hit-call score of the fitted dose curve at least 0.9, where 1 is the maximum; inconclusive = response in the unintended direction; inactive = score below 0.9.
# What was measured:
# [1] = target: Agonist Androgen Response Element (ARE), AR (gene 367) (UniProt P10275); experiment: OT_AR_ARELUC_AG_1440: Odyssey Thera (OT) 24-hour CHO-K1 Luciferase Assay for Agonist Androgen Response Element (ARE) (AID 2283379)
# How it was run: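 Luminescence increase above DMSO, read after a 24 h compound treatment of CHO-K1 cells expressing an androgen response element luciferase reporter, gives the single primary endpoint; concentration-response fitting used the positive direction.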
# [2] = target: Estrogen receptor beta (Homo sapiens) (UniProt Q92731); experiment: OT_ER_ERbERb_1440: Odyssey Thera (OT) 24-hour HEK293T Protein-Complementation Assay for Estrogen Receptor-beta/-beta Homodimer (AID 2283380);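 note: fluorescence gain from ER beta LBD homodimer complementation read by laser scanning cytometry; scored as signal increase over DMSO baseline for both agonists and antagonists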
# How it was run: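 HEK293T cells stably expressing human ER-beta LBD (aa 310-547) PCA homodimer pair, dosed 24 h; formaldehyde-fixed, Draq5-stained. Readout: increase in nuclear (agonist) or nuclear plus cytoplasmic (antagonist) fluorescence intensity versus DMSO, gain-of-signal fitting.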
# [3] = target: Estrogen receptor (Homo sapiens) (UniProt P03372); experiment: OT_ERa_GFPERaERE_0480: Odyssey Thera (OT) 8-hour HeLa Transcription Induction Assay for Estrogen Receptor (AID 2283381; active = hit-call score of the fitted dose curve at least 0.9, where 1 is the maximum; inactive = score below 0.9)
# How it was run: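 GFP-ERE reporter, HeLa, 8 h exposure. Readout: fluorescence microscopy, high-content image analysis. Fit direction positive vs DMSO negative control.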
# [4] = target: Estrogen receptor (Homo sapiens) (UniProt P03372); experiment: OT_ERa_GFPERaERE_0120: Odyssey Thera (OT) 2-hour HeLa Transcription Induction Assay for Estrogen Receptor (AID 2283382)
# How it was run: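 Fluorescence microscopy read-out: inducible fluorescent protein reporter in HeLa cells, imaged 2 h post-dose. Signal increase over DMSO negative control fitted as single primary endpoint via high content image analysis.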
# [5] = target: Retinoic acid receptor RXR-alpha (Homo sapiens) (UniProt P19793); experiment: OT_NURR1_NURR1RXRa_0480: Odyssey Thera (OT) 8-hour HEK293T Protein Complementation Assay for Nurr1/retinoid X receptor (RXR) (AID 2283385)
# How it was run: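 Read-out: fluorescence from protein-fragment complementation between Nurr1 and RXRα in human HEK293T cells, 8 h after dosing. DMSO served as negative control; increased signal counted as activity.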
# [6] = target: Retinoic acid receptor RXR-alpha (Homo sapiens) (UniProt P19793); experiment: OT_NURR1_NURR1RXRa_1440: Odyssey Thera (OT) 24-hour HEK293T Protein Complementation Assay for Nurr1/retinoid X receptor (RXR) (AID 2283386)
# How it was run: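 Fluorescence PCA read-out; HEK293T; 24 h post-dose; bait/prey fused to reporter fragments; gain-of-signal fit vs DMSO negative control.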
# [7] = target: Peroxisome proliferator-activated receptor gamma (Homo sapiens) (UniProt P37231); experiment: OT_PPARg_PPARgSRC1_1440: Odyssey Thera (OT) 24-hour Protein-Complementation Assay for Peroxisome Proliferator-activated Receptor Gamma/ SRC-1 Co-activator (AID 2283388)
# How it was run: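 HEK293T cells transiently transfected with PPARg and SRC-1 fused via (Gly4Ser)2 linker to split Venus YFP fragments (IFP1/IFP2) were dosed 24 h; fixed, Draq5-stained, imaged at 488/635 nm; nuclear/cytoplasmic fluorescence ratio scored versus DMSO baseline, gain-of-signal.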
# [8] = target: Bile acid receptor (Homo sapiens) (UniProt Q96RI1); experiment: OT_FXR_FXRSRC1_0480: Odyssey Thera (OT) 8-hour HEK293T Protein-Complementation Assay for Farnesoid X receptor/SRC-1 Co-activator (AID 2283383)
# How it was run: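 Fluorescence intensity read-out, 8 h post-dose, HEK293T protein-fragment complementation; FXR bait and SRC-1 prey each linked to reporter fragments. Activity scored as signal increase over DMSO negative control.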
# [9] = target: Bile acid receptor (Homo sapiens) (UniProt Q96RI1); experiment: OT_FXR_FXRSRC1_1440: Odyssey Thera (OT) 24-hour HEK293T Protein-Complementation Assay for Farnesoid X receptor/SRC-1 Co-activator (AID 2283384)
# How it was run: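 Fluorescence readout, 24 h post-dose, HEK293T; FXR and SRC-1 fused to complementary reporter fragments, association reconstitutes signal. Positive-direction fit vs DMSO baseline.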
# [10] = target: Peroxisome proliferator-activated receptor gamma (Homo sapiens) (UniProt P37231); experiment: OT_PPARg_PPARgSRC1_0480: Odyssey Thera (OT) 8-hour Protein-Complementation Assay for Peroxisome Proliferator-activated Receptor Gamma / SRC-1 Co-activator (AID 2283387)
# How it was run: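 HEK293T transiently transfected with PPARg and SRC-1 fused to Venus YFP fragments, compounds 8 h at 37C. Fixed, Draq5-stained cells imaged; nuclear/cytoplasmic 488 nm fluorescence ratio over at least 350 cells per image; gain fitted versus DMSO.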
# Chain of Agonist Androgen Response Element (ARE), AR (gene 367) (P10275 whole entry, looked up): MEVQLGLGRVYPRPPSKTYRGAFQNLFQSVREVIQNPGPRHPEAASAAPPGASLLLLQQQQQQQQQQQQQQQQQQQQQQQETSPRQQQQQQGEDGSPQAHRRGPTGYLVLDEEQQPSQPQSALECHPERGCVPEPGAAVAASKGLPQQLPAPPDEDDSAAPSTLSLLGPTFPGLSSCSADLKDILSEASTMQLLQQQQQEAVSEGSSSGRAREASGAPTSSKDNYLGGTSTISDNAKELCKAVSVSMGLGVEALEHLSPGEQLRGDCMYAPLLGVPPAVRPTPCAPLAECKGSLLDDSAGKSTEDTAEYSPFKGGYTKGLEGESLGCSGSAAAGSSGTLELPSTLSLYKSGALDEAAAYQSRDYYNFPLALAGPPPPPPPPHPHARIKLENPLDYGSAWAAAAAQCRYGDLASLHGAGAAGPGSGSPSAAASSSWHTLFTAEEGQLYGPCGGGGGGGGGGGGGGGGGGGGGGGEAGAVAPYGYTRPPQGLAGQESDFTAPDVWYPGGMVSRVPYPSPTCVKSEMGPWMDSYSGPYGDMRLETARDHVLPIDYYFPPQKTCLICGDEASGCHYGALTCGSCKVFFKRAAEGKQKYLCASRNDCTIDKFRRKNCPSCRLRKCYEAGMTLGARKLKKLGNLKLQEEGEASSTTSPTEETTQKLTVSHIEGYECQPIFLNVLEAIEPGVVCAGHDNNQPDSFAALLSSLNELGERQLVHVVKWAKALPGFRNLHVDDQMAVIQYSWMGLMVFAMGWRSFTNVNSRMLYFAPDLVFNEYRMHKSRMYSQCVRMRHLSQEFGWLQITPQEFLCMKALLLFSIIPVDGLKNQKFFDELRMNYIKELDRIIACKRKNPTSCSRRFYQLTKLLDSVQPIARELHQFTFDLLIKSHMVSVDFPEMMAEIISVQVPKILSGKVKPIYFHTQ
# Chain of Estrogen receptor (Homo sapiens) (P03372 whole entry, looked up): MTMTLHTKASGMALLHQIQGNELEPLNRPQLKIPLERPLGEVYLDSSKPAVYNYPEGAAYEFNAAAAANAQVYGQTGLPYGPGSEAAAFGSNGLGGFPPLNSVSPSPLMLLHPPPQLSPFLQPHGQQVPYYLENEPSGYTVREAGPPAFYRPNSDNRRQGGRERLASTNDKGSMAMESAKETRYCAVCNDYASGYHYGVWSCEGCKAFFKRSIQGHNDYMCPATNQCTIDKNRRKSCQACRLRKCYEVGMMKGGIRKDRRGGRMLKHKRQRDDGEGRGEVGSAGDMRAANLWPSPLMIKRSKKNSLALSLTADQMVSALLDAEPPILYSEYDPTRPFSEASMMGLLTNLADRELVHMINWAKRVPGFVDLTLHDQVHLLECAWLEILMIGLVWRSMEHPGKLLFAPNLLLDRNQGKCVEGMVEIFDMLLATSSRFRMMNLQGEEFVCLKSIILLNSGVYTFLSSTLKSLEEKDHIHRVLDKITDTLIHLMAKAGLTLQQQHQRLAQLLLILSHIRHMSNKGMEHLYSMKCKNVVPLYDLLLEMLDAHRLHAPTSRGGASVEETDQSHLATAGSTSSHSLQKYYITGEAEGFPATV
# Chain of Estrogen receptor beta (Homo sapiens) (Q92731 whole entry, looked up, the tested form may be a part): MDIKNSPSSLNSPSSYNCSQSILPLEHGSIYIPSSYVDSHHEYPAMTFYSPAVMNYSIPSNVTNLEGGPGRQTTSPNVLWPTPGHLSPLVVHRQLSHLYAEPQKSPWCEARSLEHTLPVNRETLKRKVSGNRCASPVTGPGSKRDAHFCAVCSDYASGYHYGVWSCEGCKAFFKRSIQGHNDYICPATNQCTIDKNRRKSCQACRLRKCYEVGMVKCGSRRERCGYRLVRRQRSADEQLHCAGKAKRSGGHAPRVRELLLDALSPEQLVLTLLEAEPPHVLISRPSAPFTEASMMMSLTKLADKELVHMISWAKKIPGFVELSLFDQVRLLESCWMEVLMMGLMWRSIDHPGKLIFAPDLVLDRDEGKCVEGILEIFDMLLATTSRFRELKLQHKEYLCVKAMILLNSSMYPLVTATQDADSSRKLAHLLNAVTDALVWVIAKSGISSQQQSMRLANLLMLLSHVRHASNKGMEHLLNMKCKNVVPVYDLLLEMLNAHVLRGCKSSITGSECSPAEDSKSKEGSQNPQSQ
# Chain of Bile acid receptor (Homo sapiens) (Q96RI1 whole entry, looked up, the tested form may be a part): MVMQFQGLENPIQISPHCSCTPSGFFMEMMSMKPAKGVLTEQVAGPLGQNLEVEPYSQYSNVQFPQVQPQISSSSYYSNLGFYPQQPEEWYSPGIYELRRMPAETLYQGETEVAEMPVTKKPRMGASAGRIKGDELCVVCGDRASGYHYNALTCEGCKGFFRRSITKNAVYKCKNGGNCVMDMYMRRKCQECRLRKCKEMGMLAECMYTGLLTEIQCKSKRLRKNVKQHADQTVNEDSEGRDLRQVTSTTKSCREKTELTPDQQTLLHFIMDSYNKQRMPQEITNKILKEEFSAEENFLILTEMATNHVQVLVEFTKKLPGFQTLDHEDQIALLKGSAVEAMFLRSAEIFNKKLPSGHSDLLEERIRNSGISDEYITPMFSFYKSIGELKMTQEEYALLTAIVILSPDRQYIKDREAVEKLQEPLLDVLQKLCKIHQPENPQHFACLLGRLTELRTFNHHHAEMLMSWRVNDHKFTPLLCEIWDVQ
# Chain of Peroxisome proliferator-activated receptor gamma (Homo sapiens) (P37231 whole entry, looked up, the tested form may be a part): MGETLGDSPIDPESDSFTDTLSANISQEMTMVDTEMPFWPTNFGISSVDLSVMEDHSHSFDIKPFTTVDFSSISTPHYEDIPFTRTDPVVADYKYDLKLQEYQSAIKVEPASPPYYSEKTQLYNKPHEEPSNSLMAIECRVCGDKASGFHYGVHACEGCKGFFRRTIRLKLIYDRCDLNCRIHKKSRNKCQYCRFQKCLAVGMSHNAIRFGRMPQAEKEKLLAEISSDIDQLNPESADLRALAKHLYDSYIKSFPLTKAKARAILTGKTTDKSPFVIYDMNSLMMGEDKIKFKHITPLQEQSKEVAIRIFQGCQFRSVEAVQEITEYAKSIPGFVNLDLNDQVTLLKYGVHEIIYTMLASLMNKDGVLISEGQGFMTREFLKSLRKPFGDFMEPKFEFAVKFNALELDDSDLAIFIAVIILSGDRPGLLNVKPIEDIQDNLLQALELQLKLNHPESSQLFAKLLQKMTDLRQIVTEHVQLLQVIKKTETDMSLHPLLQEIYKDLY
# Chain of Retinoic acid receptor RXR-alpha (Homo sapiens) (P19793 whole entry, looked up, the tested form may be a part): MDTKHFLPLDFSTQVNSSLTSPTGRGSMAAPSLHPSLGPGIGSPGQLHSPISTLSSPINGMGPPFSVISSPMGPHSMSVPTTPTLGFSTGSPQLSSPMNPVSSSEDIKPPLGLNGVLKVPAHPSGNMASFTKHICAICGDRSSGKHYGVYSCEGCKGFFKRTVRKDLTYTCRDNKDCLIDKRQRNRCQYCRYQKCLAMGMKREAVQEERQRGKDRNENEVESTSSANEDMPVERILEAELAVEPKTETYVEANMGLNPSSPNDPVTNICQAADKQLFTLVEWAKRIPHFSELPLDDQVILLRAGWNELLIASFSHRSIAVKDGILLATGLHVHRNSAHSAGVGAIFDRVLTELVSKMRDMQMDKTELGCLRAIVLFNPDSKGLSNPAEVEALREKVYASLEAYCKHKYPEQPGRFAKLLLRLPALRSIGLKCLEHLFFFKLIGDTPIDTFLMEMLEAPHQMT
structure (smiles),measurement,setting,value
CCCCCCCc1ccc(O)cc1,outcome,[1],inactive
same,AC50,[2],12.7 µM (active) and 12.5 µM (active) and 12.6 µM (active)
same,outcome,[2],inactive
same,outcome,[3],inactive
same,outcome,[4],inactive
same,AC50,[5],50 µM (active)
same,outcome,[5],inactive
same,AC50,[6],50 µM (active)
same,outcome,[6],inactive
same,outcome,[7],inactive
CCCCC(CC)COC(=O)c1c(Br)c(Br)c(Br)c(Br)c1C(=O)OCC(CC)CCCC (centres undefined),outcome,[2],inactive
same,outcome,[3],inactive
same,outcome,[4],inactive
same,outcome,[8],inactive
same,outcome,[9],inactive
same,outcome,[5],inactive
same,outcome,[6],inactive
same,outcome,[7],inactive
CCCCN(CCCC)N=O,outcome,[2],inactive
same,outcome,[3],inactive
same,outcome,[4],inactive
same,outcome,[8],inactive
same,outcome,[5],inactive
same,outcome,[6],inactive
same,outcome,[7],inactive
Cc1cccc(N)c1,outcome,[3],inactive
same,outcome,[4],inactive
same,outcome,[10],inactive
same,outcome,[7],inactive
CCCCOCCOP(=O)(OCCOCCCC)OCCOCCCC,outcome,[2],inactive
same,outcome,[3],inactive
same,outcome,[4],inactive
same,outcome,[5],inactive
same,outcome,[6],inactive
same,outcome,[7],inactive
FC(F)(F)c1ccc(Cl)cc1,outcome,[2],inactive
same,outcome,[3],inactive
same,outcome,[4],inactive
same,outcome,[5],inactive
same,outcome,[6],inactive
same,outcome,[7],inactive
O=[N+]([O-])c1ccccc1,outcome,[2],inactive
same,outcome,[3],inactive
same,outcome,[4],inactive
same,outcome,[5],inactive
same,outcome,[6],inactive
same,outcome,[10],inactive
same,outcome,[7],inactive
CC(C)(C)c1ccc(O)cc1,outcome,[5],inactive
same,outcome,[6],inactive
same,outcome,[10],inactive
same,outcome,[7],inactive
CCOC(=O)c1ccccc1C(=O)OCC,outcome,[3],inactive
same,outcome,[4],inactive
same,outcome,[5],inactive
same,outcome,[6],inactive
same,outcome,[10],inactive
same,outcome,[7],inactive
O=P(Oc1ccccc1)(Oc1ccccc1)Oc1ccccc1,AC50,[3],12.4 µM (active)
same,AC50,[4],7.54 µM (active)
same,AC50,[8],11.9 µM (active)
same,outcome,[9],inactive
same,outcome,[5],inactive
same,outcome,[6],inactive
same,outcome,[7],inactive
Nc1ccc(Cl)cc1,outcome,[3],inactive
same,outcome,[4],inactive
same,outcome,[5],inactive
same,AC50,[6],2.33 µM (active)
same,outcome,[6],inactive
same,outcome,[7],inactive
CCCCN(CCCC)SN(C)C(=O)Oc1cccc2c1OC(C)(C)C2,outcome,[2],inactive
same,outcome,[3],inactive
same,outcome,[4],inactive
same,AC50,[5],86.2 µM (active)
same,outcome,[5],inactive
same,AC50,[6],84.7 µM (active)
same,outcome,[6],inactive
same,outcome,[7],inactive
CC(Cl)(Cl)C(=O)O,outcome,[2],inactive
same,outcome,[3],inactive
same,outcome,[4],inactive
same,outcome,[5],inactive
same,outcome,[6],inactive
same,outcome,[10],inactive
same,outcome,[7],inactive
Nc1ccc2ccccc2c1,outcome,[2],inactive
same,outcome,[3],inactive
same,outcome,[4],inactive
same,outcome,[5],inactive
same,outcome,[6],inactive
same,outcome,[10],inactive
same,outcome,[7],inactive
O=c1ssc(Cl)c1Cl,outcome,[3],inactive
same,outcome,[4],inactive
same,AC50,[9],11.4 µM (active)
same,outcome,[7],inactive
c1ccc(OP(Oc2ccccc2)Oc2ccccc2)cc1,outcome,[2],inactive
same,outcome,[3],inactive
same,outcome,[4],inactive
same,outcome,[5],inactive
same,outcome,[6],inactive
same,outcome,[7],inactive
CSC(C)(C)C=NO,outcome,[3],inactive
same,outcome,[4],inactive
same,outcome,[5],inactive
same,outcome,[10],inactive
same,outcome,[7],inactive
O=[N+]([O-])c1ccc(Cl)c(Cl)c1,outcome,[3],inactive
same,outcome,[4],inactive
same,outcome,[8],inactive
same,outcome,[9],inactive
same,outcome,[5],inactive
same,outcome,[7],inactive
c1ccc2c(c1)Nc1ccccc1S2,outcome,[2],inactive
same,outcome,[3],inactive
same,outcome,[4],inactive
same,outcome,[5],inactive
same,outcome,[6],inactive
same,outcome,[7],inactive
CCCCOCC1CO1 (centres undefined),outcome,[3],inactive
same,outcome,[4],inactive
same,outcome,[5],inactive
same,outcome,[6],inactive
same,outcome,[10],inactive
same,outcome,[7],inactive
O=C(O)CF,outcome,[2],inactive
same,outcome,[3],inactive
same,outcome,[4],inactive
same,outcome,[5],inactive
same,outcome,[7],inactive
CCOP(=S)(Oc1ccc([N+](=O)[O-])cc1)c1ccccc1 (centres undefined),outcome,[2],inactive
same,AC50,[3],12.7 µM (active)
same,AC50,[4],18.4 µM (active)
same,outcome,[5],inactive
same,outcome,[6],inactive
same,outcome,[7],inactive
CN(C)C(=O)Cl,outcome,[3],inactive
same,outcome,[4],inactive
same,outcome,[5],inactive
same,outcome,[7],inactive
O=P1(N(CCCl)CCCl)NCCCO1 (centres undefined),outcome,[2],inactive
same,outcome,[3],inactive
same,outcome,[4],inactive
same,outcome,[5],inactive
same,outcome,[6],inactive
same,outcome,[10],inactive
same,outcome,[7],inactive
OCC1CO1 (centres undefined),outcome,[3],inactive
same,outcome,[4],inactive
same,outcome,[9],inactive
same,outcome,[5],inactive
same,outcome,[6],inactive
same,outcome,[7],inactive
CCOS(=O)(=O)OCC,outcome,[2],inactive
same,outcome,[3],inactive
same,outcome,[4],inactive
same,outcome,[6],inactive
same,outcome,[10],inactive
same,outcome,[7],inactive
Nc1cc2c3c(c1)C(c1ccccc1)=N[C@@H](NC(=O)c1cccnc1)C(=O)N3CC2,outcome,[2],inactive
same,outcome,[3],inactive
same,outcome,[4],inactive
same,AC50,[5],50 µM (active)
same,outcome,[6],inactive
same,outcome,[7],inactive
CC(Cc1ccc(OCC(=O)O)cc1)NCC(O)c1csc(C(F)(F)F)n1 (centres undefined),outcome,[2],inactive
same,outcome,[3],inactive
same,outcome,[4],inactive
same,outcome,[5],inactive
same,outcome,[6],inactive
same,outcome,[10],inactive
same,outcome,[7],inactive
ClC(Cl)c1ccccc1,outcome,[3],inactive
same,outcome,[4],inactive
same,outcome,[5],inactive
same,outcome,[7],inactive
Cc1ccc(O)cc1C,outcome,[2],inactive
same,outcome,[3],inactive
same,outcome,[4],inactive
same,outcome,[5],inactive
same,outcome,[6],inactive
COCCOCCO,outcome,[2],inactive
same,outcome,[3],inactive
same,outcome,[4],inactive
same,outcome,[5],inactive
same,outcome,[6],inactive
same,outcome,[7],inactive
CCC1(c2ccccc2)C(=O)N=C(O)NC1=O (centres undefined),outcome,[2],inactive
same,outcome,[3],inactive
same,outcome,[4],inactive
same,outcome,[5],inactive
same,outcome,[6],inactive
same,outcome,[7],inactive
